# Compound activity as filed in PubChem.
# POLK inh: inhibitors of human DNA polymerase kappa | purified Pol kappa, fluorescent DNA synthesis assay, 10 min | Potency, µM (doses to about 107 µM), inactives show at the highest dose activity, negative = inhibition, usual class: inhibitors | actives 0.53% (n = 400,000); also: % is scaled to controls: 0 for no effect and ±100 for the full control effect
#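 10 nM Pol kappa preincubated 15 min at room temperature with compounds, then reaction started with substrate at 50 nM final. Fluorescence read kinetically at 0 and 10 min; buffer-only wells served as negative control.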
# POLB inh: inhibitors of human DNA polymerase beta; P06746; Pol beta primer extension/strand displacement, fluorescence kinetic; actives 1.3% (n = 340,000); Potency, µM (top dose mostly 114 µM), for inactives: at the top dose activity change, negative = inhibition, hits mostly inhibitors; also: % is scaled to controls: 0 for no effect and ±100 for the full control effect
#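 Kinetic readout of DNA synthesis with strand displacement by Pol beta. Compound and 10 nM enzyme sit 15 min at room temperature; 50 nM substrate starts the reaction, read immediately and at 10 min.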
# FEN1 inh: human FEN1 inhibition | P39748 | Recombinant FEN1 flap cleavage, fluorescence, 15 min | Potency, µM (doses to about 114 µM), inactives show at the highest dose activity change, negative = inhibition, actives largely listed as inhibitors | actives 0.35% (n = 390,000) | AID 588795; also: % is scaled to controls: 0 for no effect and ±100 for the full control effect; nearly all actives have a fitted effect of over 65% in size
#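 Read-out was taken twice, immediately and after 15 min, following addition of 50 nM substrate to 10 nM FEN1 that had sat with test compound for 15 min at room temperature. Curves came from a four-parameter Hill model.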
# POLI inh: DNA polymerase iota (human) inhibition. AID 588590. Pol iota fluorescent replication assay, 10 min. Potency, µM (series often up to 115 µM), for the others: top-dose activity, negative = inhibition, hits mostly inhibitors. actives 1% (n = 390,000)
#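 Pol iota at 10 nM preincubated 15 min with compounds at room temperature; reaction started with fluorescent substrate, 50 nM final. Fluorescence read kinetically at 0 and 10 min; buffer-only wells as negative control.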
# Pol eta inh: DNA polymerase eta (human) inhibition; Q9Y253; recombinant Pol eta, fluorescent DNA replication assay; Potency, µM (doses to about 114 µM), without a hit: at the top dose activity change, negative = inhibition, usual class: inhibitors; actives 1.2% (n = 390,000); AID 588591; also: % is scaled to controls: 0 for no effect and ±100 for the full control effect
#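 Pol eta (10 nM) was preincubated with compounds for 15 min at room temperature, after which fluorescent replication substrate (50 nM final) was added to start the reaction. Fluorescence was read kinetically at 0 and 10 min.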
# TDP1 inh: TDP1 (human) enzyme inhibition. Q9NUW8. recombinant TDP1, AlphaScreen DNA substrate cleavage. Potency, µM (doses to about 130 µM), for inactives: top-dose activity change, negative = inhibition, hits mostly inhibitors. actives 0.28% (n = 350,000); also: % is scaled to controls: 0 for no effect and ±100 for the full control effect; nearly all actives have a fitted effect of over 40% in size
#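 Steps: enzyme plus compound, 15 min RT; add biotin/phosphotyrosine-FITC oligonucleotide (15 nM final), react 5 min; add donor/acceptor beads (10 ug/ml final), 10 min; read AlphaScreen. Tdp1 at 1 nM final.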
# Starred values were filed as active, the others as inactive; ? = inconclusive; · = no result shown; [ ] = another dose, or the depositor's remark. Compounds with a hit are over-represented: about 2.4% of the library has one in this group of screens. Calls follow the shape of the dose curve; as a rule, active = well fitted curve in the direction sought with a large enough effect; inconclusive = small, poorly fitted or top-dose-only effect, or another doubt; inactive = no such curve, though single readings can be large; an effect the other way counts as inactive or inconclusive. Potency is read from the fitted curve at half-maximal effect.
SMILES,POLK inh,POLB inh,FEN1 inh,POLI inh,Pol eta inh,TDP1 inh
c1ccc(Oc2ncnc3oc(-c4ccccc4)cc23)cc1,-3.8%,10.9%,-4.5%,9.1%,-17.0%,3.2%
C/C(=N\OCC(=O)OCC(=O)NCc1ccccc1)c1ccc2c(c1)OCO2,?,·,-0.7%,39.8µM*,20µM*,-0.1%
COc1cccc(/C=C2/NC(=O)N(CC(=O)Nc3ccc(C)cc3)C2=O)c1OCc1cccc(C(=O)O)c1,79.4µM*,50.1µM*,?,?,?,3.1%[0.0935 µM]
Cc1ccc(CNC(=O)c2ccc3c(=O)[nH]c4c(C(=O)NCC5CCCO5)sc(=S)n4c3c2)cc1 (configuration not stated),-15.1%,-1.9%,?,24.2%,-24.3%,0.0%
Cc1cc(C(F)(F)F)n(-c2nc(C(=O)N/N=C/c3ccc(F)cc3)cs2)n1,-12.7%,1.5%,-3.1%,89.1µM*,-11.0%,-2.9%
Cc1cc(C)cc(OCC(=O)Nc2ccc(-n3cnnn3)cc2)c1,2.2%,·,-0.8%,31.6µM*,-11.9%,-7.3%
O=[N+]([O-])c1ccc(/C=N/Nc2nc3ccccc3o2)cc1,-2.7%,44.7µM*,3.5%,-1.2%,-0.5%,·
CC(=O)N(C)c1ccc(N=Cc2c(O)ccc3ccccc23)cc1,-5.9%,-0.3%,-4.0%,70.8µM*,-4.1%,·
CN(C)c1nc(-c2ccccc2)c2cnn(Cc3ccccc3)c2n1,-9.6%,14.4%,-11.5%,36.0%,-18.8%,15.8µM*
O=C(NNC(=O)c1cc(-c2ccco2)nc2ccccc12)c1ccccc1,-31.5%,?,4.6%,?,-7.2%,1.2%
Clc1ccc(-c2csc(N/N=C/c3cccnc3)n2)c(Cl)c1,-24.6%,79.4µM*,-11.0%,111.3%,-17.9%,79.4µM*
COC/C=C/C1=CC2=CC(=O)C(C)(OC(=O)c3ccco3)C(=O)C2=CO1 (configuration not stated),·,28.2µM*,·,·,·,-13.7%
CC(C)(C)n1ncc2c(=O)n(Cc3cc(F)ccc3Cl)cnc21,-9.5%,·,-19.8%,?,·,·
CC(=O)OCC1=C(C(=O)O)N2C(=O)[C@@H](NC(=O)Cc3ccccc3)[C@H]2SC1,0.0%,·,13.6%,?,?,·
O=C1N/C(=N/O)S/C1=C/c1cccc([N+](=O)[O-])c1,-7.2%,-27.8%,-11.2%,54.8%,-9.2%,2.3%
COCCSc1ccccc1C(=O)Nc1ccc(Cl)cc1,-1.4%,0.4%,-0.4%,10µM*,-6.8%,4.9%
O=C(NCc1ccccc1Cl)c1cnc(N2CCCCC2)c2ccccc12,-12.8%[60.1 µM],-22.6%,-1.6%,26.4%,-7.9%,-3.3%
Cc1ccc(S(=O)(=O)N2[C@@H](c3ccc(Cl)cc3)C(C(=O)O)=CC[C@H]2c2ccc(Cl)c(Cl)c2)cc1,-16.3%,·,?,?,89.1µM*,-6.5%
CC(C)CN(CCNC(=O)c1cc(-c2cccs2)nc2ccccc12)CC(C)C,-12.6%,13.4%,-10.8%,5.8%,-4.9%,5.9%
CNC1=C(Cl)C(=O)c2ccncc2C1=O,·,·,·,·,·,0.9%
CN(C)c1ccc(/C=C/c2cc[n+]([O-])c3ccccc23)cc1,1.8%,·,14.9%,5.6%,·,·
COc1ccc(-c2nc3ccccc3c(=O)n2Cc2ccco2)cc1COc1ccc(NC(C)=O)cc1,·,·,·,·,·,-3.8%
O=Cc1coc2c(ccc3ccccc32)c1=O,·,79.4µM*,·,·,·,·
COC(=O)CCCC1=CC2=CC(=O)C(C)(OC(=O)c3cccs3)C(=O)C2=CO1 (configuration not stated),·,·,·,·,·,-3.7%
O=C(O)Cc1ccc(NC(=O)C2CC=CCC2C(=O)O)cc1 (configuration not stated),·,22.4µM*,·,·,·,44.7µM*
COc1ccc(-c2nc3ccc(NC(=O)COC(C)=O)cc3c(=O)n2Cc2ccccc2)cc1COc1ccc(NC(C)=O)cc1,-10.3%,·,-23.1%,?,·,?
CCCCCCCCc1nnc(NC(=O)c2ccco2)s1,-6.7%,35.5µM*,-4.5%,-2.6%,-12.2%,7.0%
O=C(CNC(=O)c1ccccc1Cl)OCc1cc(=O)n2nc(C3CC3)sc2n1,0.0%,-0.6%,2.6%,23.8%,-14.8%,4.5%
